The list is not random: actives were taken first. Their share in the collection is about 3%.
esBAF inh: inhibitors of esBAF chromatin remodeling in mouse ES cells; Bmi1-luciferase knock-in reporter, 24 h; 100% = twice the neutral-well signal; reporter increase, % at 12.5 µM; AID 602393; 350,000 tested, 2% active; in the data active = activation above about 40%; inconclusive = no clear call, values can overlap the other calls;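 note: 0% = median of the plate's neutral control wells and 100% = double that signal; a rise in the Bmi1 reporter signal indicates esBAF inhibition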
MITF act: activators of MITF-driven TRPM1 promoter activity in SK-MEL-5 cells. activation, % at 12.5 µM. SK-MEL-5 TRPM1-promoter luciferase, 24 h; % of positive control, neutral wells = 0. AID 588334. 300,000 tested, 0.75% active;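 active = mean activation of at least 80% with every replicate also reaching 80%; inconclusive = mean reaches 80% but some replicate falls short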;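 note: 0% = neutral control wells and 100% = parthenolide positive control wells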
Vif imaging: HIV Vif inhibition | AID 602346 | 340,000 tested, 0.35% active | inhibition, % at 7.49 µM | HEK293T cells, Vif self-association by quenched fluorescence, imaging, 24 h; in the data active = inhibition above about 50%, passing the limit was not always enough; inconclusive = no clear call, values can overlap the other calls; inactive = below about 31%
Wnt bcat act: Wnt/beta-catenin pathway activation | Wnt/beta-catenin reporter cell assay, activator, plate reader | activation, % at 9.35 µM | 300,000 tested, 1.2% active; in the data active = activation above about 30%, passing the limit was not always enough; inconclusive = no clear call, values can overlap the other calls;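 note: 0% = neutral control wells and 100% = positive control wells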
Glyco luc inh: N-linked glycosylation inhibition | D54 ERlucT glycosylation luciferase reporter, 24 h; percent of 100 nM tunicamycin response | reporter increase, % at 12.5 µM | 360,000 tested, 0.23% active;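 active = mean luciferase reporter signal, scaled so untreated is 0 and the glycosylation-blocking control 100, at or above a set limit in every replicate; inconclusive = mean reaches the limit but not every replicate does; inactive = mean below the limit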;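 note: luciferase carries N-glycosylation sites so blocking glycosylation raises the light; 0% = median of neutral control wells and 100% = median of 100 nM tunicamycin wells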
PfHsp90 yeast 2: growth inhibition of yeast expressing Plasmodium Hsp90; S. cerevisiae expressing PfHsp90, BacTiter-Glo ATP, 48 h; yeast lacking PDR1 and PDR3 efflux regulators; inhibition, % at 9.4 µM; 310,000 tested, 0.32% active;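 active = every replicate shows inhibition above about 80%, whatever the replicate mean, limit read from the data; inconclusive = mean inhibition reaches the set limit but some replicate falls short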;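 note: 0% = DMSO neutral controls and 100% = 20 µM radicicol positive controls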
The depositor's hits bear a star; ? = inconclusive; / = no result given; ! = not confirmed by another sample.

SMILES	esBAF inh	MITF act	Vif imaging	Wnt bcat act	Glyco luc inh	PfHsp90 yeast 2
CCOCC(=O)Nc1cc(C(=O)Nc2ccccc2)ccc1Cl	51*	27	-3	11	-1	7
CCOc1ccc(CCNC(=O)c2ccc(F)c(S(=O)(=O)N3CCOCC3)c2)cc1OCC	/	-7	/	1	1	-3
CCOc1ccc(N=C/C=C/c2ccccc2)c(O)c1	-5	-8	-15	-1	8	-211
COc1ccc(CP(=O)(c2ccccc2)c2ccccc2)cc1	2	/	-3	1	2	-3
Cc1noc(C)c1NC(=O)Nc1ccc2c(c1)C(=O)N(C)[C@H]1CC[C@H](CC(=O)NCc3ccc(Cl)cc3)O[C@H]1CO2	0	/	/	/	/	/
CCCCNC(=O)C1CCN(C(=O)Nc2ccc(C)cc2)CC1	7	/	12	2	1	/
Clc1ccc(C2=Nn3c(nnc3-c3n[nH]c4c3CCC4)SC2)cc1Cl	-10	4	?	10	81*	8
N/C(=N\OC(=O)c1ccccc1)c1ccn[nH]1	25	19	-2	49*	-6	-5
O=C(NC(N1CCOCC1)C(Cl)(Cl)Cl)c1ccc(Br)cc1 (stereo unspecified)	/	-4	/	-2	2	2
CC(C)C(=O)Nc1nc(-c2ccc([N+](=O)[O-])cc2)cs1	/	21	-10	-1	-4	-12
COc1ccc(CNCCC(c2ccccc2)c2ccc3c(c2)OCO3)cc1 (stereo unspecified)	-2	-58	-7	-4	-8	10
Cn1c(=O)c2c(nc(Oc3ccc(-c4ccccc4)cc3)n2C)n(C)c1=O	48*	5	/	-1	-4	-5
COc1ccccc1Nc1nc(N)nc(CSC(=S)N2CCCCC2)n1	/	16	-1	35*	-2	8
Cn1c(=O)[nH]c(=O)c2c1nc(N/N=C/c1cccnc1)n2Cc1ccc(Cl)cc1	/	/	14	-2	53*	/
CCOP(=O)(OCC)C(NC(=O)/C=C/c1ccc(OC)cc1)c1ccccc1 (stereo unspecified)	/	9	7	34*	1	7
COc1ccc(-c2oc3cc(OC(C)=O)cc(OC(C)=O)c3c(=O)c2OC)cc1	23	11	-6	1	4	9
COc1cccc(NC(=O)c2nnn(CCc3ccccc3)c2N)c1	78*	41	21	18	-3	-6
COC(=O)c1ccc(OC(=O)/C=C/c2ccco2)cc1	-5	8	-4	-2	0	4
Fc1ccccc1CNc1ccc(Cl)c(Cl)c1	26	59	55*	/	-12	-11
COc1ccc(CN(C)C[C@H]2Oc3ccc(NC(=O)CCC(F)(F)F)cc3CC(=O)N([C@@H](C)CO)C[C@@H]2C)cc1	0	/	/	/	/	/
CCOc1ccc(-c2cc(C(=O)NCCCn3ccnc3)c3cc(Br)ccc3n2)cc1	-13	-69	61*	4	-13	/
Cc1ccc(NC(=S)NCCc2ccccc2)nc1	/	84*	-5	8	-2	4
O=C(CSc1ccccc1)NCCc1ccccc1	52*	44	-3	6	1	-15
COc1ccc(NC(=O)N2CCc3ccccc3C2)c(OC)c1	54*	17	-8	11	1	-12
Cc1cc(=O)[nH]c(N=N/C(=N/Nc2ccc(O)cc2)c2ccccc2)n1	49*	29	-10	/	0	13
SMILES	esBAF inh	MITF act	Vif imaging	Wnt bcat act	Glyco luc inh	PfHsp90 yeast 2
CCN(CC)CCOc1c(Br)ccc2c1sc1nc3n(c(=O)c12)CCC3	19	/	0	1	67*	19
COc1ccccc1OCC(=O)NCC1CCCN(C(=O)c2ccccc2C(C)=O)C1 (stereo unspecified)	4	-4	-3	1	1	18
O=C(CSc1nncs1)NCCNC(=O)CSc1nncs1	-7	-3	0	-4	1	/
O=C(Cn1cnc2c(nnn2-c2cccc(Cl)c2)c1=O)N1CCOCC1	-1	0	-9	56*	-2	-14
O=C(Nc1cc(C(F)(F)F)ccc1Cl)C(Sc1cccc[n+]1[O-])c1ccccc1 (stereo unspecified)	/	-2	2	/	2	-22
O=C(Nc1ccccc1Cl)C(=O)c1cn(CC(=O)N2CCOCC2)c2ccccc12	52*	83*	-1	39*	-5	6
CCOCCn1c(COc2ccc(C)cc2)nc2ccccc21	/	42	-2	28	-3	21
CCOC(=O)C1CCCN(C(=O)CCc2nnc(-c3ccc(C(C)=O)s3)o2)C1 (stereo unspecified)	71*	68	7	41*	-2	3
O=C(CN1CCOCC1)OCCCC1CCCCC1	9	15	54*	0	2	15
CC(=O)Nc1ccc(C(=O)Nc2cc(C(F)(F)F)ccc2-n2cnc3ccccc32)cc1	/	-5	3	1	2	12
COCCNC(=O)c1cc(-c2cccc(OC)c2)on1	11	?	-7	/	-5	8
O=C(/C=C/c1cccs1)c1ccc(N2CCOCC2)cc1	52*	20	14	7	-7	-1
O=C(Nc1nccs1)c1ccc(-c2ccc([N+](=O)[O-])cc2)o1	69*	40	80*	-1	-3	-32
CCc1ccc(C(=O)CCC(=O)Nc2ccc(OC)c(S(=O)(=O)N3CCCCC3)c2)cc1	8	-6	/	56*	-3	-20
Cc1cccc(NC(=S)N/N=C/c2c[nH]c3ccccc23)c1	88*	-8	24	10	18	-18
N#CCSc1nc(-c2ccccc2)cs1	?	?	4	-1	0	-41
C=CCn1c(C)cc(C(=O)CSc2nc3ccccc3c(=O)[nH]2)c1C	12	16	/	44*	-6	100*
Cc1ccccc1-c1cc(-c2ccccc2O)n[nH]1	-29	26	/	55*	-3	-7
O=C(O)C[C@@H]1C[C@@H]2c3cc(NC(=O)NC4CCCCC4)ccc3O[C@@H]2[C@H](CO)O1	-2	/	/	/	/	/
CC(C)CC(N)c1csc(Nc2ncccn2)n1 (stereo unspecified)	15	/	-2	-2	-8	/
O=C(c1cnc(-c2ccc(Cl)cc2)s1)c1ccc(Cl)cc1Cl	-3	28	-3	0	0	/
CC1CCN(Cc2c(C(=O)N/N=C/c3ccccc3O)nnn2-c2nonc2N)CC1	-49	-24	27	-3	-7	-8
CCOC(=O)C1Oc2ccccc2C(c2ccoc2)=C1C(=O)OC (stereo unspecified)	-6	-13	0	/	0	-21
COc1cccc2sc3ccc(C#Cc4ccc(N)cc4)cc3c(=O)c12	61*	102*	6	37*	3	-23
COc1ccc(NC(=S)Nc2ncccc2C)c(OC)c1	48*	68	-8	14	2	-24
CCOC(=O)c1[nH]ncc1CN1CCN(Cc2ccccc2)C(CCO)C1 (stereo unspecified)	-11	-8	0	-1	0	3

From PubChem
